ALOX15 inhib: 15-hLO (ALOX15) enzyme inhibition. Potency, µM (top dose mostly 57.1 µM), inactives show top-dose activity change, negative = inhibition, actives largely listed as inhibitors. P16050. purified 15hLO-1, xylenol orange hydroperoxide absorbance. hit rate 1.4% among 74,000. AID 887; also: potency is read from the fitted curve at half-maximal effect; % is scaled to controls: 0 for no effect and ±100 for the full control effect; nearly all actives have a fitted effect of over 55% in size
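Readout: Fe(III)-xylenol orange absorbance, 573-to-405 nm ratio as reaction progress. Enzyme 40 nM purified human 15hLO-1, substrate 50 uM arachidonic acid, 6 min RT after 15 min compound preincubation; Hepes pH 7.5 buffer with Triton X-100.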
Pol III holo inh: DNA polymerase III holoenzyme inhibition; reconstituted DNA polymerase III holoenzyme replication, biochemical; AID 603; hit rate 0.25% among 71,000; Potency, µM (top dose mostly 57.1 µM), for the others: at the highest dose activity change, negative = inhibition; also: potency is read from the fitted curve at half-maximal effect; % is scaled to controls: 0 for no effect and ±100 for the full control effect
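Reconstituted *E. coli* holoenzyme (0.35 nM Pol III, 1 nM beta, 154 nM SSB, 2 nM primase) was preincubated with compound for 15 min at RT. Synthesis on 1.4 nM ssM13Gori ran 35 min, then was stopped with PicoGreen/EDTA and read as dsDNA fluorescence.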
TsaE inh: YjeE (TsaE) inhibition, E. coli; P0AF67; purified YjeE enzyme, qHTS inhibition assay; Potency, µM; hit rate 0.05% among 71,000; AID 605
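Purified YjeE (10 uM) with BODIPY Texas Red-labeled ADP probe (2 uM); compounds pin-transferred, 15 min at room temperature. Binding inhibition read as decreased fluorescence polarization; ADP titration as control.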
Tau fil binding: binds recombinant human tau filaments. P10636. recombinant tau filaments, thioflavin S fluorescence, 15 h; filaments grown with octadecylsulfate alongside compound. Potency, µM (doses to about 57.1 µM), for inactives: top-dose activity change, negative = inhibition. hit rate 2% among 71,000;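 also: potency is read from the fitted curve at half-maximal effect; % is scaled to controls: 0 for no effect and ±100 for the full control effect; actives lower thioflavin S fluorescence by blocking filaments or displacing dye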
Target sequence (P10636 whole entry, looked up): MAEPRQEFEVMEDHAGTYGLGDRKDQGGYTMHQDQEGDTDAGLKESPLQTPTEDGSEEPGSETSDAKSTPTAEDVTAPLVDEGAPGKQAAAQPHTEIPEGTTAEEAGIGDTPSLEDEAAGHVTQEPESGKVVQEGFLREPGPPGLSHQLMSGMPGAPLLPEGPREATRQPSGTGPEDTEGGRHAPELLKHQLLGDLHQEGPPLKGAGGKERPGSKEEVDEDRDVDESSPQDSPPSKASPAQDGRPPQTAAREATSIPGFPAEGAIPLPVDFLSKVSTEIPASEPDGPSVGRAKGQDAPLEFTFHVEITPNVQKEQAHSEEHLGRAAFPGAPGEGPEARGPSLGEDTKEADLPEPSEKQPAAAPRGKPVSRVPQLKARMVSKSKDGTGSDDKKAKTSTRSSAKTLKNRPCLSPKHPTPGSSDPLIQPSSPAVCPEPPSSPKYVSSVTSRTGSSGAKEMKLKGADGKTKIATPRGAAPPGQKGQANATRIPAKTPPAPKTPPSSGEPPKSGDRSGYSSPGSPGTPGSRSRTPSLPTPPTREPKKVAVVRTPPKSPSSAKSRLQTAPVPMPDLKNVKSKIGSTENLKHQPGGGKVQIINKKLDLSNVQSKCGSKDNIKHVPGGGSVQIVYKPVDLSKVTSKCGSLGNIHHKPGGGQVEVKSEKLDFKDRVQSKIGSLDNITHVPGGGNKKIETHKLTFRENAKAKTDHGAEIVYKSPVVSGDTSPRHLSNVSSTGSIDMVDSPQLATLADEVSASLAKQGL
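Read-out: ThS fluorescence, 450 nm excitation/510 nm emission; lower signal marks blocked filament formation or displaced dye. Tau at 1 uM with 30 uM ODS, 10 uM ThS, 5 mM DTT, 100 mM NaCl, 10 mM HEPES pH 7.4; 15 h, 37 C.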
Hsp90 Hop PPI: changes Hsp90-Hop TPR2A binding signal, up or down; hit rate 0.44% among 71,000; Potency, µM (top dose mostly 57 µM), for inactives: at the highest dose activity change, negative = inhibition; AlphaScreen TPR2A-His6 binding biotin-Hsp90 C-terminal peptide; active = well fitted curve in either direction with a large enough effect; inconclusive = small, poorly fitted or top-dose-only effect, or another doubt; also: potency is read from the fitted curve at half-maximal effect; % is scaled to controls: 0 for no effect and ±100 for the full control effect
ERK AVP block: blocks ERK signaling stimulated by vasopressin | HEK293-V1b, vasopressin-stimulated pERK AlphaScreen | Potency, µM (series often up to 57.5 µM), for inactives: at the highest dose activity, negative = inhibition, most hits filed as inhibitors | hit rate 0.99% among 72,000; also: potency is read from the fitted curve at half-maximal effect; % is scaled to controls: 0 for no effect and ±100 for the full control effect; nearly all actives have a fitted effect of over 55% in size
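HEK293 cells stably expressing V1b receptor, preincubated 30 min at 37 °C with compound, then stimulated 5 min with 25 nM vasopressin. Phospho-ERK by AlphaScreen SureFire after 5 h RT; normalized to DMSO and vasopressin; AC50 by Hill fit.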
The depositor's hits bear a star; i = inactive; ? = inconclusive; . = no result shown; [ ] = remark or other dose. An excerpt weighted towards active compounds, which were near 4.2% of everything screened. Unless noted, calls follow the shape of the dose curve; as a rule, active = well fitted curve in the direction sought with a large enough effect; inconclusive = small, poorly fitted or top-dose-only effect, or another doubt; inactive = no such curve, though single readings can be large; an effect the other way counts as inactive or inconclusive.

SMILES	ALOX15 inhib	Pol III holo inh	TsaE inh	Tau fil binding	Hsp90 Hop PPI	ERK AVP block
O=C1C(C2=C(O)c3ccccc3C2=O)=Nc2ccccc21	-27.4%	-8.7%	i	6.31µM*	?	-24.0%
CC1CCCCC1NC(=O)C1CCN(S(=O)(=O)N2CCC3(CC2)OCCO3)CC1 (stereo not drawn)	-2.3%	-1.9%	i	-18.8%	-1.6%	-7.6%
CCOC(=O)CCCc1sc(N)nc1-c1[nH]c(=O)[nH]c1C	?	-0.9%	i	11.1%	3.98µM*	-14.4%
N#CC1=C2SCN(Cc3ccccc3)CN2C(=O)CC1c1ccc2c(c1)OCO2 (stereo not drawn)	12.6µM*	-7.5%	i	-8.8%	-8.0%	-11.6%
COCCN1C(=O)c2ccccc2C(C(=O)NCC2CCCO2)C1c1c[nH]c2ccccc12 (stereo not drawn)	13.3%	0.8%	i	-6.8%	-6.7%	-24.7%
CO/N=C(\C(=O)N[C@@H]1C(=O)N2C(C(=O)O)=C(CSc3nc(=O)c(O)nn3C)CS[C@@H]12)c1csc(N)n1	7.2%	39.8µM*	i	4.8%	-7.7%	2.3%
Cc1cc(N2CCN(C)CC2)nc2ccc(NC(=O)c3ccc4c(c3)OCO4)cc12	-3.1%	-10.5%	i	179.2%	-5.9%	12.6µM*
CCOc1[nH]c(/N=C/c2ccco2)c(C#N)c1C#N	25.1µM*	-3.1%	i	0.8%	-3.7%	-13.3%
CCN(CC)CC(=O)Nc1ccc(C)cc1Br	4.3%	-0.6%	i	-4.1%	3.7%	14.6%
CCn1c(SCC(=O)Nc2nc3ccccc3s2)nnc1-c1ccc(OC)cc1	-10.5%	-9.5%	i	164.6%	?	18.1%
c1ccc(N2CCN(c3ncnc4c3oc3ccccc34)CC2)cc1	6.8%	-2.9%	i	119.3%	1.6%	31.6µM*
COc1cc(NC(=O)c2ccccc2)cc(OC)c1	-4.3%	-8.2%	i	10µM*	5.7%	5.9%
Oc1ccc(CNCc2ccccc2)c2cccnc12	46.1%[11.4 µM]	-5.0%[11.4 µM]	i	-26.8%[11.4 µM]	?	5.9%[11.5 µM]
COc1cc(C(=O)Nc2nnc(-c3sccc3C)s2)cc(OC)c1OC	20µM*	-2.9%	i	-6.7%	-13.8%	-20.9%
Cc1ccc(S(=O)(=O)NC(CC(=O)O)c2ccccc2)c(C)c1 (stereo not drawn)	7.2%	2.9%	i	-25.8%	2.9%	4.9%
CCOc1ccc2nc(NC(=O)c3ccoc3C)sc2c1	3.98µM*	-4.8%[11.4 µM]	i	133.5%[11.4 µM]	-14.3%[11 µM]	-24.3%
CCCN(CCC)Cc1c(C(=O)OCC)nnn1-c1nonc1N	-16.1%	-4.1%	i	5.2%	3.7%	36.5%
CCOC(=O)C1=C(C)NC(C)=C(C(=O)OC)[C@H]1c1cccc([N+](=O)[O-])c1	-7.2%[25.6 µM]	2.5%	i	?	-18.4%	-14.3%
COc1ccc(Oc2ncc3nc(-c4cc(F)cc(F)c4)c(=O)n(C4CC4)c3n2)cc1	5.8%	-7.7%	i	20µM*	-3.2%	-28.9%
CCCCNC(=O)c1ccc2nc(-c3ccco3)c(-c3ccco3)nc2c1	5.01µM*	15.8µM*	?	?	?	-28.6%
Nc1cc(CN2C(=O)c3ccccc3C2=O)cc(Cl)c1O	10µM*	-4.8%	i	-12.6%	-11.1%	-23.0%
N[C@H](Cc1cc(I)c(Oc2cc(I)c(O)c(I)c2)c(I)c1)C(=O)O	-6.7%[25.6 µM]	0.5%[25.6 µM]	i	-19.1%[25.6 µM]	-1.1%[26 µM]	-5.1%[25.7 µM]
O=C(c1cc2ncc(Br)cn2n1)N1CCOCC1	-2.9%[11.4 µM]	-5.6%[11.4 µM]	i	-24.7%[11.4 µM]	-7.5%[11 µM]	4.1%
CCN(CC)C(=O)CSc1nc2cc3c(cc2c(=O)n1Cc1ccc2c(c1)OCO2)OCO3	0.1%	-3.0%	i	-0.2%	-1.7%	5.9%
CCOc1ccc(OCc2ccc(C(=O)Nc3ccc(Cl)cn3)o2)cc1	-16.8%	-0.1%	i	58.6%	7.4%	-15.2%
SMILES	ALOX15 inhib	Pol III holo inh	TsaE inh	Tau fil binding	Hsp90 Hop PPI	ERK AVP block
Oc1ccccc1Nc1nc(NCC2CCCO2)c2ccccc2n1 (stereo not drawn)	?	-13.8%	i	77.5%	-18.2%	-13.4%
COCCCNC(=O)C1CC(=O)N(CCc2ccc(OC)c(OC)c2)C1 (stereo not drawn)	-22.0%	-8.9%	i	-5.4%	5.4%	26.6%
O=C(O)c1c(Cl)c(Cl)c(Cl)c(Cl)c1C(=O)Nc1ccc2cn[nH]c2c1	6.0%[11.4 µM]	-6.2%[11.4 µM]	i	5.4%[11.4 µM]	-2.6%[11 µM]	-5.0%[11.5 µM]
COc1ccc2nc3c(cc2c1)c(NC(=O)c1cccs1)nn3CC(C)C	-17.8%	2.0%	i	116.4%	25.1µM*	72.6%
CC(=O)N1CCN(c2ccc(Nc3ncnc4c3oc3ccccc34)cc2)CC1	-14.0%	-2.3%	i	25.1µM*	-8.4%	20µM*
COc1cc(OC)cc(C(=O)N2c3ccc(F)cc3CCC2C)c1 (stereo not drawn)	2.9%	-3.8%	i	-10.5%	5.1%	3.4%
Nc1nc(-c2nc3ccccc3[nH]2)cs1	55.5%	0.1%	i	2.6%	?	-2.5%
Cc1ccc2[nH]c(=O)c(CN(CCc3ccccc3)C(c3nnnn3Cc3ccco3)C(C)C)cc2c1 (stereo not drawn)	?	-4.5%	i	36.5%	-15.3%	-20.0%
c1ccc2c(c1)oc1c(NCCN3CCOCC3)ncnc12	-5.4%	-2.7%	i	3.1%	-3.1%	-9.0%
N#Cc1nc(N2CCCC2)nc(N2CCCC2)n1	-1.2%	0.0%	i	41.3%	-7.1%	?
COc1cccc2c1C(=O)c1c(O)c3c(c(O)c1C2=O)C[C@@](O)(C(C)=O)C[C@@H]3O[C@H]1C[C@H](N)[C@H](O)[C@H](C)O1	0.7%	0.158µM*	i	0.126µM*	?	?
Cc1cnc(CNc2ncnc3ccc(-c4cccc(NS(C)(=O)=O)c4)cc23)cn1	-21.7%	0.1%	i	-8.5%	1.4%	-14.2%
N#CC1=C2SCN(Cc3ccco3)CN2C(=O)CC1c1ccc(Cl)cc1 (stereo not drawn)	12.6µM*	-4.3%	i	?	-5.3%	-0.6%
Oc1c(CN2CCCCC2)cc(COCc2ccccc2)c2cccnc12	25.1%	-9.0%	i	-11.3%	2.51µM*	5.8%
CCC(=O)Nc1cc(OC)c(NC(=O)c2ccccc2)cc1OC	-2.2%	-4.6%	i	12.6µM*	-23.8%	?
C=CCNc1nc(NC(C)(C)CO)nc(OCC)n1	8.9%	-1.2%	i	-13.1%	-1.5%	-17.8%
CCOC(=O)N1CCC(NC(=O)c2cc3c(-c4ccccc4F)nn(C)c3s2)CC1	1.1%	0.5%	i	i	-0.5%	5.01µM*
Cc1ccc(C(=O)CCNc2cccc(Br)c2)o1	12.6µM*	-2.3%	i	-10.2%	1.6%	?
Cc1onc(-c2ccccc2)c1-c1ccc(S(N)(=O)=O)cc1	-7.2%	.	.	.	.	6.4%
COc1ccc(C(NC(C)=O)c2ccc3cccnc3c2O)c(OC)c1 (stereo not drawn)	29.9%	-4.5%	i	-13.9%	15.8µM*	-25.1%
CCOC(=O)C1=C(C)NC(C)=C(C(=O)OC)[C@@H]1c1cccc([N+](=O)[O-])c1	-8.3%[25.6 µM]	-8.0%[25.6 µM]	i	-26.7%[25.6 µM]	-2.6%[26 µM]	4.9%[25.7 µM]
CN(C)CCCNc1cc(O)c2c(c1O)C(=O)c1ccccc1C2=O	2.5%[11.4 µM]	?	i	1µM*	?	-27.5%[11.5 µM]

High-throughput results deposited in PubChem by National Center for Advancing Translational Sciences (NCATS).
